The text below walks through data of PubChem BioAssay (NCI).

Several values for one entry are separate records, joined by “and”; a condition that tells them apart may be missing. Equal entries are not always repeated. Compounds without any hit were thinned out: in the full panel of roughly 83,000, 20% have a hit.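 Cell lines were cultured in 96-well plates, exposed to a single compound concentration, and assessed for percent growth 48 hours later.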 Activity calls are given as the source filed them.

The assay has as its system UO-31 renal. The assay can be described thus: NCI-60 one-dose screen, 48 h (100 = growth as untreated, 0 = no growth, -100 = all killed). To be noted: 10 µM unless noted. The procedure:
Growth inhibition of the UO-31 human tumor cell line is measured as a screen for anti-cancer activity. Cells are grown in 96 well plates and exposed to the test compound for 48 hours. Compounds are tested at a single concentration, which is 10^-5 M for most compounds. The reported endpoint is percent growth (GI% or GIPRCNT), where numbers from 0 - 100% represent growth inhibition, and numbers from -100% - 0 represent cell death. For example, a value of 40 represents 60% growth inhibition. A value of 0 means no net growth occurred over the course of the experiment. A value of -40 indicates 40% of cells at the beginning of the experiment died by the end of the experiment. A value of -100 means all cells are dead at the end of the experiment.
NCI-60 Human Tumor Cell Lines Screen was performed using the standard one-dose NCI protocol, which is described in more detail at https://dtp.cancer.gov/discovery_development/nci-60/default.htm.
Compounds with GIPRCNT values below 10 were considered active. Activity score was based on GIPRCNT using the following formula: […]
Score is 0 for GIPRCNT values of 100 or above, 50 for GIPRCNT values of 0, and 100 for GIPRCNT values of -100.
For `CC(C)NCC(O)c1ccc(O)c(O)c1` (stereo not given), the growth was 82.6% (inactive) and 106% (inactive) and 76.1% (inactive).
As to `Cc1ccc(=O)[nH]n1`, the growth is 90.9% (inactive) and 95.1% (inactive).
The same measure for `CCN(CCNS(C)(=O)=O)c1ccc(N)c(C)c1`: 42.2% (inactive).
With `CC(C)NC(=O)N/C=C(\C#N)C(N)=O`, the growth is 87.8% (inactive).
Consider `Nc1ccc2c(O)cc(S(=O)(=O)O)cc2c1`, for which the growth was 69.5% (inactive) and 63.5% (inactive).
Turning to `CC[C@H](CC[C@@H](C)[C@H]1CC[C@H]2[C@@H]3CC=C4C[C@@H](O)CC[C@]4(C)[C@H]3CC[C@]12C)C(C)C`, the growth is 92.7% (inactive) and 96.2% (inactive).
The same measure for `CCCCNc1ccc(Nc2ccccc2)cc1`: 86.6% (inactive); for `O=C(O)CCCl`: 97% (inactive).
Take `NC1CCC(C(=O)O)CC1` (stereo not given): the growth was 105% (inactive) and 87% (inactive).
The same measure for `c1ccc(CNCCNCc2ccccc2)cc1`: 79.4% (inactive).
As to `N#CC(C#N)N=Nc1ccc(Cl)cc1`, the growth is 10.6% (inactive).
The same measure for `CC1=C/C(O)CC(=O)Cc2nc(co2)C(=O)N2CCC=C2C(=O)OC(C(C)C)C(C)/C=C\C(=O)NC/C=C\1` (stereo not given): 75.1% (inactive); for `c1ccc(-c2nc3ccccc3s2)cc1`: 66.9% (inactive).
The same measure for `Cl`: 87.1% (inactive); for `NN1CCOC(c2ccccc2)C1` (stereo not given): 71.4% (inactive).
Regarding `COc1ccc(N/C=C/C2=[N+](C)c3ccccc3C2(C)C)c(OC)c1`, the growth is 78.8% (inactive).
As to `CCCCOc1ccc(Nc2cc(Cl)ccc2C(=O)O)cn1`, the growth was 6.77% (active) and 86.2% (inactive).
The same measure for `COc1ccc(C(=O)CC(c2ccccc2)C(C#N)c2ccccc2)cc1` (stereo not given): 69.2% (inactive); for `O=c1[nH]cnc2c1ncn2C1OC(CO)C(O)C1O` (stereo not given): 113% (inactive) and 102% (inactive) and 55.3% (inactive); for `O=CN1CCCCC1`: 97.2% (inactive).
In the case of `CN(C)CC1CCCCCC(CN(C)C)C1=O` (stereo not given), the growth was 10.5% (inactive).
The same measure for `Oc1ccc(Cc2ccccc2Cl)c(O)c1`: 61.1% (inactive).
The same measure for `OCC1OC(O)C(O)C(O)C1O` (stereo not given): 97.4% (inactive).
The same measure for `CC1CCC2(OC1)OC1CC3C4CC=C5CC(O)CCC5(C)C4CCC3(C)C1C2C` (stereo not given): 86% (inactive); for `O=C(/C=C/c1ccccc1)c1ccccc1`: 79.3% (inactive).
For the compound `CCCCOC(=O)/C=C\C(=O)NC(N)=O`, the growth was 31% (inactive).
`c1ccc2c(c1)OC1OC2Oc2ccccc21`: the growth was 90.1% (inactive).
The same measure for `Nc1ncnc2c1ncn2C1OC(COP(=O)(O)O)C(O)C1O` (stereo not given): 100% (inactive).
The same measure for `O=C(CO)C(O)C(O)C(O)C(O)CO` (stereo not given): 97.8% (inactive) and 96.6% (inactive).
The same measure for `NC(=O)NCCCC(N)C(=O)O` (stereo not given): 82.8% (inactive); for `CC1CCC(C(C)C)C(NNC(N)=O)C1` (stereo not given): 86.6% (inactive).
In the case of `CC1CCC2(C(=O)O)CCC3(C)C(=CCC4C5(C)CCC(O)C(C)(C)C5CCC43C)C2C1C` (stereo not given), the growth is 5.91% (active) and 55.4% (inactive).
The same measure for `CCOC(=O)c1c(C)cc(=O)oc1C`: 88.9% (inactive); for `CCCCCCCCCCCCCCCCC(C(=O)O)C(O)(CC(=O)O)C(=O)O` (stereo not given): 98.7% (inactive) and 59.3% (inactive); for `Fc1ccc([I+]c2ccc(F)cc2)cc1`: 74.6% (inactive).
The same measure for `COc1cc(C(O)C2C(=O)OCC2C2(c3ccc4c(c3)OCO4)SCCCS2)cc(OC)c1OC` (stereo not given): 93.2% (inactive).
In the case of `OC1COC(OCc2ccccc2)C(O)C1O` (stereo not given), the growth is 81.9% (inactive).
As to `CC(=O)OCC1OC(OC(C)=O)C(OC(C)=O)C(OC(C)=O)C1OC(C)=O` (stereo not given), the growth was 79.8% (inactive) and 94.2% (inactive).
On to `CN1CNC(=O)NC1`, for which the growth was 98.5% (inactive) and 87.6% (inactive).
Take `Cc1cc(-c2cc(C)c(O)c(C)c2)cc(C)c1O`: the growth was 77.1% (inactive).
